Results reported in PubChem BioAssay AID2283123 (EPA ToxCast).
Records with an inconclusive call do not appear. The source made the active and inactive calls. Rule for the calls: active = hit-call score of the fitted dose curve at least 0.9, where 1 is the maximum; inconclusive = response in the unintended direction; inactive = score below 0.9.

molecular target: rat CYP2E1, Cyp2e1 (gene 25086) (UniProt P05182); experiment: NVS_ADME_rCYP2E1: NovaScreen (NVS) CYP450-related Enzyme Activity (ADME) Assay for rat CYP2E1
Description: NVS_ADME_rCYP2E1 is a biochemical, single-readout assay that uses extracted gene-proteins in a cell-free assay. Measurements were taken 1 hour after chemical dosing in a 96-well plate.NVS_ADME_rCYP2E1 is one of one assay component(s) measured or calculated from the NVS_ADME_rCYP2E1 assay. It is designed to make measurements of enzyme activity, a form of enzyme reporter, as detected with fluorescence intensity signals by Fluorescence technology.Data from the assay component NVS_ADME_rCYP2E1 was analyzed into 1 assay endpoint. This assay endpoint, NVS_ADME_rCYP2E1, was analyzed in the positive analysis fitting direction relative to Acetonitrile as the negative control and baseline of activity. Using a type of enzyme reporter, loss-of-signal activity can be used to understand changes in the enzymatic activity as they relate to the gene Cyp2e1. Furthermore, this assay endpoint can be referred to as a primary readout, because this assay has produced multiple assay endpoints where this one serves a enzymatic activity function. To generalize the intended target to other relatable targets, this assay endpoint is annotated to the cyp intended target family, where the subfamily is xenobiotic metabolism.
Binding assays used specific radioligands (tritiated, iodinated) with non-radioactive competitive displacement ligands in agonist or antagonist protocols (as indicated) and various reference compounds and inhibitors to titrate specific binding to receptors and transporters. Most enzyme assays (CYPs, kinases, phosphatases, proteases, HDACs) used recombinant protein and specific substrates (fluorescence mostly, some colorimetric and radioactive) and inhibitors, followed by a biochemical separation of substrate and product. All assays for the biochemical HTS were initially run in duplicate at a single concentration (10 uM for CYP450 assays and 25 uM for all others). Assay-chemical combinations meeting a pre-defined threshold (e.g., 30% inhibition and other criteria defined below) were then run in singleton concentration-response format with maximum concentration of 20 uM for CYPs and 50 uM for all others. Each assay was run with positive and negative controls, and concurrent controls on every plate. The follow-up (secondary) screen tested active chemical-pairs in concentration series, as well as a few additional assays not tested in the primary screen, some selected negative inactives, and several cases re-run in the concentration series for confirmatory purposes.

Chain of rat CYP2E1, Cyp2e1 (gene 25086) (P05182 whole entry, looked up): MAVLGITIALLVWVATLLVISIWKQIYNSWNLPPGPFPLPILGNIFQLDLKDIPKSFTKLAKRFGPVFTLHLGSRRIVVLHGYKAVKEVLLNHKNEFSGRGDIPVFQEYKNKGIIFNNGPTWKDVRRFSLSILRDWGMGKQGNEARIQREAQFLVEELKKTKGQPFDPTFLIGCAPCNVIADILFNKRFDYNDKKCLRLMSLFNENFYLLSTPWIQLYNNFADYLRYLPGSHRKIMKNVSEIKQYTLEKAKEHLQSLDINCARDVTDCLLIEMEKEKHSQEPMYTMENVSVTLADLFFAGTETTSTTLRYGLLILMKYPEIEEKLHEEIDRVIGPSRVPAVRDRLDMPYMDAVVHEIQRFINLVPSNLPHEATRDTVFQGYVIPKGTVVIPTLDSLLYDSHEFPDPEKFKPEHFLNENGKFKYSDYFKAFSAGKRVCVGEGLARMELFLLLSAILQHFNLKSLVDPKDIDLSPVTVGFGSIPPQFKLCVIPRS

| SMILES | AC50 | outcome |
| --- | --- | --- |
| C#CCOC(=O)[C@@H](C)Oc1ccc(Oc2ncc(Cl)cc2F)cc1 | 1.6 µM (active) |  |
| S=C([S-])NCCNC(=S)[S-].[Mn+2] |  | inactive |
| N#CSCSc1nc2ccccc2s1 | 10 µM (active) |  |
| S=C(S)NCCNC(=S)S.[Mn+2].[S-]C([S-])=NCCN=C([S-])[S-].[Zn+2] |  | inactive |
